Results published in PubChem BioAssay (Tox21).
Records with an inconclusive call do not appear. Calls of active or inactive are those of the source. Calls follow the shape of the dose curve; as a rule, active = well fitted curve in the direction sought with a large enough effect in the repeat runs; inconclusive = weak or mixed curves; inactive = no such curve, though single readings can be large; an effect the other way counts as inactive or inconclusive.

Tests used:
[1] = qHTS RealTime-Glo MT Cell Viability Assay in HepG2 cells - 40 hour (AID 1224870); also: nearly all actives have a fitted effect of over 50% in size
Outline: (§1)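 Real-time viability: cells seeded at 600 per well together with NanoLuc and cell-permeant prosubstrate, compounds added after 5 h incubation. Luminescence tracked at 0, 8, 16, 24, 32 and 40 h of exposure.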

[2] = qHTS RealTime-Glo MT Cell Viability Assay in HepG2 cells - 8 hour (AID 1224873); also: nearly all actives have a fitted effect of over 55% in size
Outline: as §1

[3] = A CellTox Green Cytotoxicity Assay to monitor cytotoxicity in HepG2 cells - 16 hour (AID 1224876); also: nearly all actives have a fitted effect of over 45% in size
Outline: (§2)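 Read-out is fluorescence of a cyanine dye excluded from live cells that stains DNA of dead HepG2 cells, with signal proportional to cytotoxicity. Plates were read at 0, 8, 16, 24, 32 and 40 h after compound addition.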

[4] = qHTS RealTime-Glo MT Cell Viability Assay in HepG2 cells - 32 hour (AID 1224877); also: nearly all actives have a fitted effect of over 55% in size
Outline: (§3)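 Real-time, nonlytic viability: 600 HepG2 cells/well mixed with NanoLuc enzyme plus prosubstrate; 5 h settle, compound (DMSO) added by pintool; luminescence monitored over 40 h at 37 C.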

[5] = A CellTox Green Cytotoxicity Assay to monitor cytotoxicity in HepG2 cells - 24 hour (AID 1224878); also: nearly all actives have a fitted effect of over 45% in size; also: potency is read from the fitted curve at half-maximal effect
Outline: as §2

[6] = qHTS RealTime-Glo MT Cell Viability Assay in HEK293 cells - 0 hour (AID 1224880); also: top concentration of the series differs between compounds; nearly all actives have a fitted effect of over 45% in size
Outline: (§4)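 Cells were seeded together with NanoLuc luciferase and a prosubstrate that viable cells reduce to a luciferase substrate. After a 5 h incubation at 37 C/5% CO2, compounds were added and luminescence was measured repeatedly during 40 h of treatment.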

[7] = A CellTox Green Cytotoxicity Assay to monitor cytotoxicity in HepG2 cells - 0 hour (AID 1224882); also: nearly all actives have a fitted effect of over 35% in size; also: potency is read from the fitted curve at half-maximal effect
Outline: as §2

[8] = A CellTox Green Cytotoxicity Assay to monitor cytotoxicity in HepG2 cells - 32 hour (AID 1224883); also: nearly all actives have a fitted effect of over 50% in size; also: potency is read from the fitted curve at half-maximal effect
Outline: as §2

[9] = qHTS RealTime-Glo MT Cell Viability Assay in HepG2 cells - 16 hour (AID 1224885); also: nearly all actives have a fitted effect of over 50% in size
Outline: as §3

[10] = qHTS RealTime-Glo MT Cell Viability Assay in HepG2 cells - 0 hour (AID 1224889); also: nearly all actives have a fitted effect of over 50% in size
Outline: as §3

[11] = qHTS RealTime-Glo MT Cell Viability Assay in HEK293 cells - 16 hour (AID 1224872); also: nearly all actives have a fitted effect of over 50% in size; also: potency is read from the fitted curve at half-maximal effect
Outline: (§5)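 Cells + reagent dispensed (600 cells/well, HEK293) → 5 h at 37 C/5% CO2 → 23 nL compound in DMSO pinned → 40 h at 37 C → luminescence read at 0, 8, 16, 24, 32, 40 h.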

[12] = qHTS RealTime-Glo MT Cell Viability Assay in HEK293 cells - 40 hour (AID 1224874); details: RealTime-Glo luminescence; max response: active compounds read low; also: nearly all actives have a fitted effect of over 50% in size; also: potency is read from the fitted curve at half-maximal effect
Outline: as §4

[13] = A CellTox Green Cytotoxicity Assay to monitor cytotoxicity in HepG2 cells - 40 hour (AID 1224879); also: nearly all actives have a fitted effect of over 40% in size; also: potency is read from the fitted curve at half-maximal effect
Outline: as §2

[14] = A CellTox Green Cytotoxicity Assay to monitor cytotoxicity in HEK293 cells - 8 hour (AID 1224884); also: nearly all actives have a fitted effect of over 35% in size; also: potency is read from the fitted curve at half-maximal effect
Outline: (§6)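 Nonlytic real-time cytotoxicity: HEK293 + CellTox Green reagent plated, 5 h preincubation, pintool compound addition (23 nL in DMSO), 37 C for 40 h, fluorescence measured at successive time points.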

[15] = qHTS RealTime-Glo MT Cell Viability Assay in HEK293 cells - 24 hour (AID 1224886); also: nearly all actives have a fitted effect of over 50% in size; also: potency is read from the fitted curve at half-maximal effect
Outline: as §5

[16] = qHTS RealTime-Glo MT Cell Viability Assay in HEK293 cells - 8 hour (AID 1224887); also: nearly all actives have a fitted effect of over 50% in size; also: potency is read from the fitted curve at half-maximal effect
Outline: as §4

[17] = A CellTox Green Cytotoxicity Assay to monitor cytotoxicity in HEK293 cells - 16 hour (AID 1224888); also: nearly all actives have a fitted effect of over 35% in size; also: potency is read from the fitted curve at half-maximal effect
Outline: as §6

[18] = A CellTox Green Cytotoxicity Assay to monitor cytotoxicity in HEK293 cells - 24 hour (AID 1224875); also: nearly all actives have a fitted effect of over 45% in size; also: potency is read from the fitted curve at half-maximal effect
Outline: as §6

[19] = A CellTox Green Cytotoxicity Assay to monitor cytotoxicity in HEK293 cells - 32 hour (AID 1224881); also: nearly all actives have a fitted effect of over 40% in size; also: potency is read from the fitted curve at half-maximal effect
Outline: as §6

[20] = A CellTox Green Cytotoxicity Assay to monitor cytotoxicity in HEK293 cells - 40 hour (AID 1224871); also: nearly all actives have a fitted effect of over 45% in size
Outline: as §6
% is scaled to controls: 0 for no effect and ±100 for the full control effect.

O=C1c2ccccc2C(=O)C1c1ccc2ccccc2n1
inactive: Potency [1] | outcome [2] | Potency [3] | Potency [4] | Potency [5] | Potency [6] | Potency [7] | Potency [8] | outcome [9] | Potency [10]

CC(=O)c1ccc(Cl)c(Cl)c1Cl
inactive: Potency [1] | Potency [11] | outcome [2] | max response [12] -19.2% | Potency [3] | Potency [4] | Potency [5] | Potency [13] | Potency [6] | Potency [7] | Potency [8] | Potency [14] | outcome [9] | Potency [15] | Potency [16] | Potency [17] | Potency [10]

NC(=O)c1ccccc1C(N)=O
active: Potency [12] 31 µM | Potency [18] 49.2 µM | Potency [5] 55.2 µM | Potency [13] 49.2 µM | Potency [19] 49.2 µM | Potency [7] 49.2 µM | Potency [8] 55.2 µM | Potency [14] 49.2 µM | Potency [15] 34.8 µM | Potency [17] 49.2 µM
inactive: Potency [1] | outcome [2] | Potency [4] | Potency [6] | outcome [9] | Potency [10]

CCOc1ccc2c(c1)C(C)CC(C)(C)N2 (stereo not given)
inactive: Potency [1] | Potency [11] | outcome [2] | max response [12] -1.9% | Potency [4] | Potency [6] | Potency [7] | Potency [14] | outcome [9] | Potency [15] | Potency [16] | Potency [17] | Potency [10]
active: Potency [5] 49 µM | Potency [8] 43.6 µM

Cc1ccc(Cl)c(OCC(O)CNC(C)(C)C)c1 (stereo not given)
inactive: Potency [1] | Potency [11] | max response [12] 1.75% | Potency [18] | Potency [3] | Potency [4] | Potency [5] | Potency [13] | Potency [6] | Potency [19] | Potency [7] | Potency [8] | Potency [14] | outcome [9] | Potency [15] | Potency [16] | Potency [17] | Potency [10]

C=Cc1ccc(C=C)cc1
inactive: Potency [1] | Potency [11] | outcome [2] | max response [12] 11.4% | Potency [18] | Potency [3] | Potency [4] | Potency [13] | Potency [6] | Potency [19] | Potency [7] | Potency [8] | Potency [14] | outcome [9] | Potency [15] | Potency [16] | Potency [17] | Potency [10]

O=C(OC1C[C@H]2CC[C@@H](C1)[N+]21CCCC1)C(O)(c1ccccc1)c1ccccc1 (stereo not given in full)
inactive: Potency [1] | Potency [11] | max response [12] 0.515% | Potency [18] | Potency [4] | Potency [5] | Potency [13] | Potency [6] | Potency [19] | Potency [7] | Potency [8] | outcome [9] | Potency [15] | Potency [16] | Potency [17] | Potency [10]

O=C1C=CCCC1
inactive: Potency [1] | Potency [11] | max response [12] -0.315% | Potency [18] | Potency [3] | Potency [4] | Potency [5] | Potency [13] | Potency [6] | Potency [19] | Potency [7] | Potency [8] | outcome [9] | Potency [15] | Potency [16] | Potency [17] | Potency [10]

Oc1ccc(Oc2ccccc2)cc1
active: Potency [11] 14.7 µM | Potency [12] 14.7 µM | Potency [5] 36.9 µM | Potency [13] 36.9 µM | Potency [8] 36.9 µM | Potency [15] 16.5 µM | Potency [16] 16.5 µM
inactive: Potency [1] | Potency [18] | Potency [4] | Potency [6] | Potency [7] | Potency [14] | outcome [9] | Potency [17] | Potency [10]

N#CCCCC(C#N)CCC#N (stereo not given)
inactive: Potency [1] | Potency [11] | outcome [2] | max response [12] 17.1% | Potency [18] | Potency [4] | Potency [5] | Potency [13] | Potency [6] | Potency [19] | Potency [7] | Potency [8] | Potency [14] | outcome [9] | Potency [15] | Potency [16] | Potency [17] | Potency [10]

COC(=O)Cc1cccc2ccccc12
inactive: Potency [1] | Potency [11] | outcome [2] | max response [12] -1.93% | Potency [18] | Potency [3] | Potency [4] | Potency [5] | Potency [6] | Potency [19] | Potency [7] | Potency [8] | Potency [14] | outcome [9] | Potency [15] | Potency [16] | Potency [17] | Potency [10]

CC(CC(C#N)(c1ccccc1)C(C)C)N(C)C (stereo not given)
inactive: Potency [20] | Potency [11] | outcome [2] | max response [12] 6.67% | Potency [18] | Potency [3] | Potency [4] | Potency [5] | Potency [13] | Potency [6] | Potency [19] | Potency [7] | Potency [8] | Potency [14] | outcome [9] | Potency [15] | Potency [16] | Potency [17] | Potency [10]

CCCOC(C)=O
inactive: Potency [1] | Potency [11] | max response [12] -1.95% | Potency [18] | Potency [3] | Potency [4] | Potency [5] | Potency [13] | Potency [6] | Potency [19] | Potency [7] | Potency [8] | Potency [14] | outcome [9] | Potency [15] | Potency [16] | Potency [17] | Potency [10]

C(/C=C/C=C/Nc1ccccc1)=Nc1ccccc1
inactive: Potency [1] | Potency [11] | max response [12] -15.7% | Potency [18] | Potency [3] | Potency [4] | Potency [5] | Potency [13] | Potency [6] | Potency [19] | Potency [7] | Potency [8] | outcome [9] | Potency [15] | Potency [16] | Potency [17] | Potency [10]

CCCCCCC/C=C/C=O
inactive: Potency [1] | Potency [11] | outcome [2] | max response [12] 6.61% | Potency [18] | Potency [3] | Potency [4] | Potency [13] | Potency [6] | Potency [19] | Potency [7] | Potency [8] | Potency [14] | outcome [9] | Potency [15] | Potency [16] | Potency [10]
